Molecules are shown by their SMILES. Out of some 39,000 compounds screened, about 3,300 (8.5%) were called active. Only a selection was taken, and actives are over-represented in it overall.

The subject of this test is HepG2. As to the kind of experiment: cytotoxicity call (relative viability < 0.9). As to conditions: 10 µM.
With `C[C@H]1CN([C@@H](C)CO)S(=O)(=O)c2ccc(-c3ccncc3)cc2O[C@@H]1CN(C)S(=O)(=O)c1ccccc1F`, the cytotoxicity call was “inactive”.
On to `NCc1cccc2c1OCC2`, for which the cytotoxicity call is “inactive”.
On to `C[C@H]1CN([C@@H](C)CO)C(=O)c2cccc(NC(=O)c3nc4ccccc4s3)c2O[C@H]1CN(C)C(=O)Nc1ccc(C(F)(F)F)cc1`, for which the cytotoxicity call is “active”.
Take `C[C@@H]1CN([C@H](C)CO)C(=O)c2c(c3ccccc3n2C)-c2ccccc2CO[C@@H]1CN(C)Cc1cccc2c1OCCCO2`: the cytotoxicity call is “inactive”.
For the compound `C[C@H]1CN([C@@H](C)CO)C(=O)c2cc(Br)cnc2O[C@H]1CN(C)S(=O)(=O)c1ccccc1`, the cytotoxicity call is “inactive”.
As to `COc1cccc(NC(=O)C[C@H]2CC[C@H]3[C@@H](COc4ccc(NC(=O)C5CCOCC5)cc4C(=O)N3C)O2)c1`, the cytotoxicity call was “inactive”.
The same measure for `O=C(O)[C@@H](O)Cc1ccc(O)c(O)c1`: “inactive”; for `C[C@@H]1CN([C@H](C)CO)C(=O)c2cc(NC(=O)c3ccccc3)ccc2O[C@@H](C)CCCCO[C@H]1CN(C)Cc1ccc(C(F)(F)F)cc1`: “inactive”.
With `O=C(O)Cn1c(=O)oc2ccccc21` the entry was “inactive”; with `C[C@@H]1CN([C@@H](C)CO)S(=O)(=O)c2ccc(C3=CCCC3)cc2O[C@@H]1CN(C)C(=O)Cc1ccncc1`, “inactive”.
The same measure for `C[C@@H]1CCCCO[C@H](CN(C)S(=O)(=O)c2ccccc2)[C@@H](C)CN([C@@H](C)CO)C(=O)c2cc(NC(=O)Nc3cccc4ccccc34)ccc2O1`: “inactive”.
In the case of `OCC1OC(OC2C(O)C(CO)OC2(CO)OC2OC(CO)C(O)C(O)C2O)C(O)C(O)C1O` (stereo not given), the cytotoxicity call is “inactive”.
As to `C[C@@H]1CCCCO[C@H](CN(C)C(=O)C2CCCCC2)[C@@H](C)CN([C@H](C)CO)C(=O)c2cc(NC(=O)c3ccccc3)ccc2O1`, the cytotoxicity call was “inactive”.
As to `Cc1noc(C)c1NC(=O)N(C)C[C@H]1OCCCC[C@@H](C)Oc2ccc(NC(=O)Nc3ccccc3)cc2C(=O)N([C@@H](C)CO)C[C@H]1C`, the cytotoxicity call was “inactive”.
With `COc1ccc(NC(=O)Nc2ccc3c(c2)C(=O)N([C@H](C)CO)C[C@H](C)[C@H](CN(C)CC2CCCCC2)OCCCC[C@@H](C)O3)cc1` the entry was “inactive”; with `O=C1CCCNc2ccc(Cl)cc21`, “inactive”; with `C[C@@H]1CCCCO[C@@H](CN(C)S(=O)(=O)c2cn(C)cn2)[C@@H](C)CN([C@H](C)CO)C(=O)c2cc(NS(=O)(=O)c3ccccc3)ccc2O1`, “inactive”.
Regarding `Cc1ccc(S(=O)(=O)Nc2ccc3c(c2)C(=O)N([C@@H](C)CO)C[C@@H](C)[C@H](CN(C)S(=O)(=O)c2ccc(C)cc2)OCCCC[C@@H](C)O3)cc1`, the cytotoxicity call is “active”.
With `CCS(=O)(=O)Nc1ccc2c(c1)C(=O)N(C)C[C@H](OC)[C@@H](C)CN(C(=O)c1ccc3c(c1)OCO3)[C@@H](C)CO2` the entry was “inactive”; with `COCC(=O)Nc1ccc2c(c1)C(=O)N(C)[C@@H]1CC[C@H](CC(=O)N3CCc4ccccc4C3)O[C@H]1CO2`, “inactive”.
Take `COc1ccc(S(=O)(=O)Nc2cccc3c2O[C@@H](CN(C)Cc2ccncc2)[C@@H](C)CN([C@H](C)CO)C3=O)cc1`: the cytotoxicity call was “inactive”.
As for `C[C@@H]1CCCCO[C@H](CN(C)Cc2ccc(C(F)(F)F)cc2)[C@@H](C)CN([C@H](C)CO)C(=O)c2cc(NS(=O)(=O)c3cccs3)ccc2O1`, the cytotoxicity call is “inactive”.
Consider `CC(=O)N(C)C[C@@H]1Oc2cc(C#CCN(C)C)ccc2S(=O)(=O)N([C@@H](C)CO)C[C@H]1C`, for which the cytotoxicity call is “inactive”.
Consider `Cc1noc(C)c1NC(=O)N(C)C[C@H]1OCCCC[C@H](C)Oc2ccc(NC(=O)c3ccccc3)cc2C(=O)N([C@@H](C)CO)C[C@@H]1C`, for which the cytotoxicity call is “inactive”.
The same measure for `CCCCCCCCCCCCCCCC(=O)CCO`: “inactive”; for `CC#CC(=O)NS(=O)(=O)c1ccccc1`: “inactive”; for `Cc1cc(C(=O)Nc2cccc3c2O[C@H](CN(C)Cc2ccccc2)[C@H](C)CN([C@@H](C)CO)C3=O)n(C)n1`: “inactive”.
Take `COc1ccc(NC(=O)Nc2ccc3c(c2)C(=O)N([C@H](C)CO)C[C@@H](C)[C@H](CN(C)S(=O)(=O)c2ccc(C)cc2)OCCCC[C@@H](C)O3)cc1`: the cytotoxicity call was “inactive”.
The same measure for `CC1(C)OC(=O)N(CCCC(=O)O)[C@@]1(C)O`: “inactive”; for `C[C@@H]1CCCCO[C@H](CN(C)S(=O)(=O)c2cccs2)[C@H](C)CN([C@H](C)CO)C(=O)c2cc(NC(=O)c3ccccc3)ccc2O1`: “inactive”; for `C[C@@H]1CN([C@@H](C)CO)S(=O)(=O)c2ccc(-c3cccc(F)c3)cc2O[C@@H]1CN(C)S(C)(=O)=O`: “inactive”.
Take `C[C@H](CO)N1C[C@H](C)[C@H](CN(C)C(=O)Nc2cccc3ccccc23)OCCCC[C@H](C)Oc2ccc(NS(=O)(=O)c3ccc(Cl)cc3)cc2C1=O`: the cytotoxicity call is “inactive”.
For `COc1cc2c(cc1OC)-c1onc(-c3ccc(OCCO[Si](C(C)C)(C(C)C)C(C)C)cc3)c1CCCN(C[C@@H](C)OC(=O)NCCCCCC(=O)NO)CC2`, the cytotoxicity call was “active”.
The same measure for `C[C@@H]1CN([C@@H](C)CO)C(=O)c2cc(NS(=O)(=O)c3ccccc3)ccc2O[C@H]1CN(C)S(C)(=O)=O`: “inactive”; for `CC(=O)NCCOc1ccc(C(=O)O)cc1`: “inactive”; for `COc1ccc([Si](C)(C)[C@H]2[C@H](CC(=O)N3CCC[C@H]3CO)O[C@@]3(C(=O)N(Cc4cccc(N5C(=O)c6cccc7cccc5c67)c4)c4ccccc43)[C@@H]2C)cc1`: “inactive”.
Consider `C=C1C(CO)C(O)CC1n1cnc2c(=O)[nH]c(N)nc21.O` (stereo not given), for which the cytotoxicity call was “active”.
The same measure for `Cc1noc(C)c1S(=O)(=O)Nc1ccc2c(c1)C(=O)N([C@H](C)CO)C[C@H](C)[C@H](CN(C)Cc1ccc(C(F)(F)F)cc1)OCCCC[C@@H](C)O2`: “inactive”.
`C=CC[C@H](CC(=O)N(CCO)Cc1ccccc1)C(=O)N[C@@H](COC(=O)[C@@H](CC=C)Cc1ccc(F)cc1)Cc1c[nH]c2ccccc12`: the cytotoxicity call is “active”.
The same measure for `C[C@H](CO)N1C[C@H](C)[C@@H](CN(C)Cc2ccc(C(F)(F)F)cc2)OCCCC[C@H](C)Oc2ccc(NC(=O)Nc3ccccc3)cc2C1=O`: “active”.
With `COc1ccccc1CNC(=O)C[C@@H]1CC[C@H]2[C@@H](COC[C@H](O)CN2C(=O)Nc2ccc(F)cc2)O1` the entry was “inactive”; with `Cc1ccc(S(=O)(=O)N(C)C[C@@H]2Oc3ccc(NS(=O)(=O)c4ccc(F)cc4)cc3CC(=O)N([C@H](C)CO)C[C@H]2C)cc1`, “inactive”; with `C[C@H](CO)N1C[C@H](C)[C@H](CN(C)Cc2ccc(C(F)(F)F)cc2)Oc2ccc(NC(=O)CCC(F)(F)F)cc2C1=O`, “inactive”.
As for `C=C1C(=O)OC2CC3(C)CCCC(C)C3=CC12` (stereo not given), the cytotoxicity call is “active”.
With `COc1ccc(CN(C)C[C@@H]2Oc3ccc(NC(=O)Nc4cccc5ccccc45)cc3C(=O)N([C@@H](C)CO)C[C@@H]2C)cc1` the entry was “inactive”; with `Cc1noc(C)c1NC(=O)Nc1ccc2c(c1)C(=O)N([C@H](C)CO)C[C@@H](C)[C@@H](CN(C)C(=O)C1CCCCC1)OCCCC[C@H](C)O2`, “inactive”.
The same measure for `COc1ncc(NC(=O)C2CC2)c(OC)n1`: “inactive”.
With `COC(=O)C1=C(C)NC(C)=C(C(=O)OC(C)(C)CN(C)CCC(c2ccccc2)c2ccccc2)[C@@H]1c1cccc([N+](=O)[O-])c1`, the cytotoxicity call was “inactive”.
In the case of `CCN(CC)CCOC(=O)C1(C2CCCCC2)CCCCC1.Cl`, the cytotoxicity call was “inactive”.
As to `COc1ccc(NC(=O)Nc2ccc3c(c2)C(=O)N([C@@H](C)CO)C[C@@H](C)[C@H](CN(C)C(=O)Nc2ccccc2)OCCCC[C@H](C)O3)cc1`, the cytotoxicity call is “inactive”.
With `C[C@@H]1CN([C@H](C)CO)C(=O)Cc2cc(NS(=O)(=O)c3ccc(F)cc3)ccc2O[C@H]1CN(C)CC1CC1` the entry was “inactive”; with `CCCCCC[C@@H](O)CC=CCCCCCCCC(=O)O`, “inactive”.
Regarding `C[C@H]1CN([C@@H](C)CO)C(=O)Cc2cc(NC(=O)Nc3ccc(C(F)(F)F)cc3)ccc2O[C@H]1CN(C)Cc1ccncc1`, the cytotoxicity call is “active”.
The same measure for `CN(C)CCCC[C@@H]1NC(=O)[C@H]2C[C@@H](C(=O)NCCCCCNC(=O)CS)[C@@H](c3ccc(O)cc3)N2C1=O`: “inactive”; for `COc1ccccc1CNC(=O)C[C@@H]1C[C@H]2c3cc(NS(=O)(=O)c4ccc(F)cc4)ccc3O[C@H]2[C@@H](CO)O1`: “inactive”; for `COc1cccc(OC)c1C(=O)O[C@H]1[C@@H]2OC(=O)[C@@H](Cc3ccc4ccccc4c3)C/C=C/C[C@H](Cc3ccc4ccccc4c3)C(=O)O[C@H]2[C@@H](OC)O[C@@H]1CO`: “inactive”.
The same measure for `CNC[C@@H]1OCCCC[C@@H](C)Oc2ccc(NS(=O)(=O)c3cn(C)cn3)cc2C(=O)N([C@H](C)CO)C[C@@H]1C`: “inactive”; for `O=C(C[C@@H]1C[C@H]2c3cc(NC(=O)NC4CCCC4)ccc3O[C@H]2[C@@H](CO)O1)NCc1ccc2c(c1)OCO2`: “inactive”; for `CC(C)(C)CC(C)(C)c1ccc(O)c(Cc2ccc(Cl)cc2Cl)c1`: “active”.
For the compound `CCN(CC)CCOc1ccc(Nc2ncc3cc(-c4c(Cl)cccc4Cl)c(=O)n(C)c3n2)cc1`, the cytotoxicity call was “active”.
For `Cc1c(C(N)=O)nnn1-c1ccc(F)cc1`, the cytotoxicity call was “inactive”.
Regarding `C[C@H](CO)N1C[C@H](C)[C@H](CN(C)Cc2ccc(Oc3ccccc3)cc2)Oc2c(NC(=O)C3CCCCC3)cccc2C1=O`, the cytotoxicity call was “inactive”.
With `CCOC(=O)[C@H]1CSCCN1` the entry was “inactive”; with `Nc1nnc(N[C@H]2CCCCNC2=O)[nH]1`, “inactive”.
For the compound `CC=C(C)C(=O)OC1C(OC(C)=O)C2(CO)C(O)CC3(C)C(=CCC4C5(C)CCC(OC6OC(C(=O)O)C(OC7OC(CO)C(O)C(O)C7O)C(O)C6OC6OC(CO)C(O)C(O)C6O)C(C)(CO)C5CCC43C)C2CC1(C)C` (stereo not given), the cytotoxicity call is “active”.
